# Screening data from PubChem.
# A selection: hits, their analogues and other compounds. The true share with any hit is near 0.33%.
# FXIa single inh – human FXIa protease inhibitors, primary screen, biochemical, single compound per well; Coagulation factor XI (Homo sapiens), P03951; purified human FXIa, fluorogenic AMC substrate cleavage; inhibition, % at 10 µM; 33,000 compounds, 0.3% hits; AID 687, 2007;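 active means inhibition above 40% in the primary screen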;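 further: 0% = enzyme without compound and 100% = blank wells lacking enzyme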
# Target sequence (P03951 19-387 limits assumed): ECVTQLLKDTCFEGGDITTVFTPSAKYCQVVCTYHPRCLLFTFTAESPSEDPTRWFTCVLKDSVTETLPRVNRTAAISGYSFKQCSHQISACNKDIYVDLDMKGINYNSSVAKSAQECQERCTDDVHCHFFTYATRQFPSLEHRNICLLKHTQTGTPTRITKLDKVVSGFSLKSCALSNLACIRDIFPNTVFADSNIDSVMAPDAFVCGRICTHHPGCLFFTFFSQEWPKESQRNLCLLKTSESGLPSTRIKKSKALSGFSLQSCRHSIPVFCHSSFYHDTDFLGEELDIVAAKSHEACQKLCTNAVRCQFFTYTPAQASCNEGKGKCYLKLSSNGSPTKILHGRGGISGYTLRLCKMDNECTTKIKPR
# Target sequence (P03951 388-625 limits assumed): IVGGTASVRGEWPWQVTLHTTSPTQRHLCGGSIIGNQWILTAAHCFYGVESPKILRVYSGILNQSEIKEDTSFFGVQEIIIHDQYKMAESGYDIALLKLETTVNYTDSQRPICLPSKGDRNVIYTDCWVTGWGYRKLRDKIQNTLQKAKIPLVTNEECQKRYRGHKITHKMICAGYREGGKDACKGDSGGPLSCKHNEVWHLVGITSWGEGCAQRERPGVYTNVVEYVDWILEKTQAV
# FXIIa inh – human FXIIa protease inhibitors, primary screen, biochemical, single well; Coagulation factor XII (Homo sapiens), P00748; purified human FXIIa, AMC substrate fluorescence, 2 h; inhibition, % at 10 µM; 33,000 compounds, 0.2% hits; AID 701, 2007; in the data active means inhibition above about 30%;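 further: 0% = enzyme with vehicle only and 100% = no enzyme blank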
# * = called active by the depositor.
SMILES,FXIa single inh,FXIIa inh
COc1ccc(CCC(=O)N2CCC3(CC2)OCCO3)cc1,4,8
O=C(Nc1ccc(F)cc1)N1CC2CC(C1)c1cccc(=O)n1C2 (stereo not given),-9,-10
O=c1cccc2n1CC1CC2CN(S(=O)(=O)c2ccccc2)C1 (stereo not given),42*,3
